Laboratory results published in PubChem BioAssay AID720566 (Broad Institute, 2013).
Results with a measured potency or affinity are listed apart. The source made the active and inactive calls.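 How the source made its calls: active means in all runs, an absorbance decrease of 25% or more of the average positive control decrease; inconclusive means runs conflict, with both active and inactive results; inactive means all runs inactive, opposite-direction effects included.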

Biological target: Protein disulfide-isomerase A6 (Homo sapiens) (UniProt Q15084)
Sequence (Q15084 whole entry, looked up): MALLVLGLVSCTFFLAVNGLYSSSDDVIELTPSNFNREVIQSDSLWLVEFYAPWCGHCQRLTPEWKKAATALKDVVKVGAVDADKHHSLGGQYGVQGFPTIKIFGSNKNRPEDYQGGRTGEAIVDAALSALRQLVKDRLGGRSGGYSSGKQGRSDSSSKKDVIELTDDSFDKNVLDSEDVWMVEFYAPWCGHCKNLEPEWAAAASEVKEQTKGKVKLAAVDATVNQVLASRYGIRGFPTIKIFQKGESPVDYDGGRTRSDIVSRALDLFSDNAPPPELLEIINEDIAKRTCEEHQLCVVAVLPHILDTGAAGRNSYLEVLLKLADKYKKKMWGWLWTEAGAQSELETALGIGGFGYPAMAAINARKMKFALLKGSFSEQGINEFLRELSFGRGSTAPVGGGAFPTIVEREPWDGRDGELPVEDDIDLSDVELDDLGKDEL
Experiment: inhibitors of ERp5-mediated insulin aggregation, dose response, biochemical, turbidity, absorbance 650 nm, cherry-picked samples (AID 720566);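 further: negative values mean less insulin aggregation so ERp5 inhibition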
Details: Recombinant ERp5 insulin aggregation; series mostly up to 35 µM

SMILES	outcome
C[C@H](CO)N1C[C@H](C)[C@@H](CN(C)C(=O)Oc2ccc3ccccc3c2)OCc2cn(nn2)CCCC1=O	inactive
COc1ccc(C#Cc2ccc([C@H]3[C@H](CO)N4CCCCN(C(=O)Cc5cccnc5)C[C@@H]34)cc2)cc1	inactive
Cc1cc(OCC(=O)NCc2ccc(S(N)(=O)=O)cc2)c2c3c(c(=O)oc2c1)CCC3	inactive
CCn1nc(/C=C/c2ccccc2)nc2c(=O)n(C)c(=O)nc1-2	inactive
